Measured values: PubChem BioAssay
Active and inactive are the calls of the source.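 Rule for the calls: active = Her2 level under about 52% in both replicate screens, with viability over 70% of control (limit read from the data); inconclusive = Her2 under the limit in one screen only, or viability under 70%; inactive = Her2 level above the set limit.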 Peptide text beside a SMILES is read from it. * marks the point of attachment. Boc = CC(C)(C)OC(=O)*

System: not listed separately
Experiment: Her2 expression decrease, cell viability multiplex – SKBR3 breast tumor cells, AlphaScreen, ATP viability, primary screen (AID 461);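 for Her2 level: lower value means less Her2 protein in the cells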;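 for viability: percent of carrier control wells set as 100% viability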
Settings: SKBR3 Her2 protein level, 18-24 h, measured here: SKBR3 viability, ATP luminescence, at 10 µM

Structure (SMILES) | viability [%]
Cc1ccc(NC2c3ncccc3C(=O)N2C2CCCCC2)cc1C (stereo not given) | 98.5
O=C(O)c1c[nH]c2ccc(S(=O)(=O)N3CCN(c4ccc(F)cc4)CC3)cc2c1=O | 93.5
O=C(O)Cn1cc2c(n1)CCCC2 | 96
O=C1CC(c2ccc(Cl)cc2)n2nc(N3C(=O)c4ccccc4C3=O)nc2N1 (stereo not given) | 106
CCc1nnc(NC(=O)CSc2nnc(-c3ccc(OC)cc3)n2C)s1 | 87
COc1cccc(NC(=O)Nc2cccs2)c1 | 93
Cn1c(=O)c2c(nc(NCCCO)n2CCc2ccccc2)n(C)c1=O | 94
CC(=O)c1coc2ccc(OCC(=O)O)cc12 | 104
CCCN(Cc1cc2ccc(C)cc2[nH]c1=O)C(=O)c1cccnc1 | 87
CCOP(=O)(c1ccc(N(C)C)cc1)C(O)c1ccccc1OC (stereo not given) | 86
CCOCCCn1c(=S)[nH]c2cc3c(cc2c1=O)OCO3 | 99
COc1ccc(CCNC(=O)C2CCN(Cc3nc(-c4cccc(Cl)c4)oc3C)CC2)cc1OC | 83.5
c1csc(-c2nc3nc4ccccc4nc3n2Cc2ccc3c(c2)OCO3)c1 | 98.5
CC(C)CC(NC(=O)OC(C)(C)C)C(=O)NC(C(=O)NC(C)C(N)=O)C(C)C (stereo not drawn) (Boc-Leu-Val-Ala-NH2; configuration not given here) | 102
COc1ccc(-c2ccc(Nc3ccc(S(=O)(=O)N4CCCC4)cc3)nn2)cc1OC | 77.5
CC1(C(=O)CSc2nc3ccccc3s2)CCC(=O)O1 (stereo not given) | 107
Cc1cc(NC(=O)CN2CCC(O)(c3cccc(F)c3)CC2)no1 | 97
COC(=O)c1[nH]c2ccccc2c1NC(=O)CN1CCC(C(N)=O)(N2CCCCC2)CC1 | 96
Cc1cc(C)n(CCCNC(=O)c2ccc3c(c2)NC(=O)CS3)n1 | 104
CCOC(=O)/C=C1\SCC(=O)N1Cc1ccc(Br)cc1 | 112

Structure (SMILES) | viability [%]
CCOc1ccc2cc(C#N)c(SCC(=O)N3CCOCC3)nc2c1 | 109
CCN(CC)CCN1C(=O)C(O)=C(C(=O)c2ccco2)C1c1ccccn1 (stereo not given) | 109
O=C1CCC(=O)N1OCCCCOc1ccccc1 | 123
O=C(O)CCc1ccc(-c2ccc(F)cc2)n1CC(=O)O | 94.5
CCN(CC)CCCN(Cc1cc2cc(OC)ccc2[nH]c1=O)C(=O)Nc1ccccc1 | 90
Cc1cccc(Cc2nnc(NC(=O)c3cccc(S(=O)(=O)N4CCOCC4)c3)s2)c1 | 107
CC(C)(CO)NC(=O)CCCOc1ccc(Cl)cc1Cl | 97
O=C(c1ccc(-c2ccccc2)cc1)N1CCN(c2ncccn2)CC1 | 91
Fc1ccc(-c2csc3nnc(SCc4cccnc4)n23)cc1 | 108
CN(C)CCCN1C(=O)C(=O)/C(=C(/O)c2ccncc2)C1c1cccc(Br)c1 (stereo not given) | 90.5
CCN(CC)c1ccc(-c2c(C#N)c(N)nc(OC)c2C#N)cc1 | 75.5
Cc1cc(NC(=O)CSc2nc3ccccc3n2CC(=O)N2CCCCC2)no1 | 78
CCOC(=O)C1CCN(C(c2cc3cc(C)cc(C)c3[nH]c2=O)c2nnnn2C2CCCCC2)CC1 (stereo not given) | 69.5
O=c1[nH]cnc2c1nc(SCc1ccccc1)n2C1OC(CO)C(O)C1O (stereo not given) | 94.5
COc1ccc(-c2noc(CCCC(=O)O)n2)cc1 | 130
Cc1nc(SCC(=O)N2CCC(C(N)=O)CC2)n[nH]1 | 94.5
COC(=O)c1ccc(NC(=O)Cn2nnc3ccccc32)cc1 | 94
O=C(CCC(=O)N1CCc2ccccc2C1)N1CCN(S(=O)(=O)c2ccccc2)CC1 | 82
O=C(CN1C(=O)CCSc2ccccc21)Nc1ccc(F)cc1 | 94
CCC(=O)/C=C1\Sc2ccc(OC)cc2N1CCO | 120

Biological target: Receptor tyrosine-protein kinase erbB-2 (Homo sapiens) (UniProt P04626)
Experiment: as above
Settings: 18-24 h, at 10 µM, stronger effect = lower value

Chain of Receptor tyrosine-protein kinase erbB-2 (Homo sapiens) (P04626 whole entry, looked up): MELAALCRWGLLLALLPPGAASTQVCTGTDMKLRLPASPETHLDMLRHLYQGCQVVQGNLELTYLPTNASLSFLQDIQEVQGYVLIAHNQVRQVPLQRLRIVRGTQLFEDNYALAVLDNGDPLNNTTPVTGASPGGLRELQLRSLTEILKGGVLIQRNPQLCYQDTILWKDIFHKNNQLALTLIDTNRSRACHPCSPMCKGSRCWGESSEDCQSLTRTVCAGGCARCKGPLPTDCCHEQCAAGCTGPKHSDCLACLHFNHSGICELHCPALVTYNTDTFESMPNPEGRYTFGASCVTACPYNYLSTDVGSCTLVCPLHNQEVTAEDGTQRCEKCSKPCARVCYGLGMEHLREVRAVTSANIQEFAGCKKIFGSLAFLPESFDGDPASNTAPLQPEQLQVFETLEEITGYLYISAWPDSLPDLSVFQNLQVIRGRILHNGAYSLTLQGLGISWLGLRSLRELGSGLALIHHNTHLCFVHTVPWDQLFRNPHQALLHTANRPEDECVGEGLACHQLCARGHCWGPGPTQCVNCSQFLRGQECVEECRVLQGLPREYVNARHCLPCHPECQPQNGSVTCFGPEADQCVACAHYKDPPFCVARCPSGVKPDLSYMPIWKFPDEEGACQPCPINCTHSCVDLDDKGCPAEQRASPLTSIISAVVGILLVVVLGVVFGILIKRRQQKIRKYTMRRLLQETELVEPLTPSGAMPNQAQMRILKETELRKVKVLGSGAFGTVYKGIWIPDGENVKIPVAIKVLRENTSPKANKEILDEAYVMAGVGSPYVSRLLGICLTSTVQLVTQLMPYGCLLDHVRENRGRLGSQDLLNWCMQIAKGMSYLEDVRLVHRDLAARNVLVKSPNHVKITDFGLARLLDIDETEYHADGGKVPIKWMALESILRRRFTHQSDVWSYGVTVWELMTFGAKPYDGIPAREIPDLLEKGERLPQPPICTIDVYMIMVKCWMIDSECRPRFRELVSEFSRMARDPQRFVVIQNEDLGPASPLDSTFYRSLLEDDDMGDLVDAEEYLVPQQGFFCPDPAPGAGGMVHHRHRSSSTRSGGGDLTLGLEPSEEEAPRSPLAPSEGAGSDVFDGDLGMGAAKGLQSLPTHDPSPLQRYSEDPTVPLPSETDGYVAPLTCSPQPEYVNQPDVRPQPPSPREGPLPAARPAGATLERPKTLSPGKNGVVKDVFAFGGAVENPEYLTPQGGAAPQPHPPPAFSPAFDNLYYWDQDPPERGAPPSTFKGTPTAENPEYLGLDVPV

Structure (SMILES) | Her2 level
Cc1ccc(NC2c3ncccc3C(=O)N2C2CCCCC2)cc1C (stereo not given) | 94.5% (inactive)
O=C(O)c1c[nH]c2ccc(S(=O)(=O)N3CCN(c4ccc(F)cc4)CC3)cc2c1=O | 124% (inactive)
O=C(O)Cn1cc2c(n1)CCCC2 | 98% (inactive)
O=C1CC(c2ccc(Cl)cc2)n2nc(N3C(=O)c4ccccc4C3=O)nc2N1 (stereo not given) | 93% (inactive)
CCc1nnc(NC(=O)CSc2nnc(-c3ccc(OC)cc3)n2C)s1 | 94% (inactive)
COc1cccc(NC(=O)Nc2cccs2)c1 | 79% (inactive)
Cn1c(=O)c2c(nc(NCCCO)n2CCc2ccccc2)n(C)c1=O | 138% (inactive)
CC(=O)c1coc2ccc(OCC(=O)O)cc12 | 90.5% (inactive)
CCCN(Cc1cc2ccc(C)cc2[nH]c1=O)C(=O)c1cccnc1 | 93% (inactive)
CCOP(=O)(c1ccc(N(C)C)cc1)C(O)c1ccccc1OC (stereo not given) | 98.5% (inactive)
CCOCCCn1c(=S)[nH]c2cc3c(cc2c1=O)OCO3 | 102% (inactive)
COc1ccc(CCNC(=O)C2CCN(Cc3nc(-c4cccc(Cl)c4)oc3C)CC2)cc1OC | 81.5% (inactive)
c1csc(-c2nc3nc4ccccc4nc3n2Cc2ccc3c(c2)OCO3)c1 | 75% (inactive)
CC(C)CC(NC(=O)OC(C)(C)C)C(=O)NC(C(=O)NC(C)C(N)=O)C(C)C (stereo not drawn) (Boc-Leu-Val-Ala-NH2; configuration not given here) | 107% (inactive)
COc1ccc(-c2ccc(Nc3ccc(S(=O)(=O)N4CCCC4)cc3)nn2)cc1OC | 70.5% (inactive)
CC1(C(=O)CSc2nc3ccccc3s2)CCC(=O)O1 (stereo not given) | 89% (inactive)
Cc1cc(NC(=O)CN2CCC(O)(c3cccc(F)c3)CC2)no1 | 107% (inactive)
COC(=O)c1[nH]c2ccccc2c1NC(=O)CN1CCC(C(N)=O)(N2CCCCC2)CC1 | 97.5% (inactive)
Cc1cc(C)n(CCCNC(=O)c2ccc3c(c2)NC(=O)CS3)n1 | 80.5% (inactive)
CCOC(=O)/C=C1\SCC(=O)N1Cc1ccc(Br)cc1 | 94% (inactive)

Structure (SMILES) | Her2 level
CCOc1ccc2cc(C#N)c(SCC(=O)N3CCOCC3)nc2c1 | 81.5% (inactive)
CCN(CC)CCN1C(=O)C(O)=C(C(=O)c2ccco2)C1c1ccccn1 (stereo not given) | 93% (inactive)
O=C1CCC(=O)N1OCCCCOc1ccccc1 | 93% (inactive)
O=C(O)CCc1ccc(-c2ccc(F)cc2)n1CC(=O)O | 87% (inactive)
CCN(CC)CCCN(Cc1cc2cc(OC)ccc2[nH]c1=O)C(=O)Nc1ccccc1 | 73% (inactive)
Cc1cccc(Cc2nnc(NC(=O)c3cccc(S(=O)(=O)N4CCOCC4)c3)s2)c1 | 100% (inactive)
CC(C)(CO)NC(=O)CCCOc1ccc(Cl)cc1Cl | 104% (inactive)
O=C(c1ccc(-c2ccccc2)cc1)N1CCN(c2ncccn2)CC1 | 96.5% (inactive)
Fc1ccc(-c2csc3nnc(SCc4cccnc4)n23)cc1 | 112% (inactive)
CN(C)CCCN1C(=O)C(=O)/C(=C(/O)c2ccncc2)C1c1cccc(Br)c1 (stereo not given) | 97% (inactive)
CCN(CC)c1ccc(-c2c(C#N)c(N)nc(OC)c2C#N)cc1 | 88.5% (inactive)
Cc1cc(NC(=O)CSc2nc3ccccc3n2CC(=O)N2CCCCC2)no1 | 70% (inactive)
CCOC(=O)C1CCN(C(c2cc3cc(C)cc(C)c3[nH]c2=O)c2nnnn2C2CCCCC2)CC1 (stereo not given) | 80% (inactive)
O=c1[nH]cnc2c1nc(SCc1ccccc1)n2C1OC(CO)C(O)C1O (stereo not given) | 88% (inactive)
COc1ccc(-c2noc(CCCC(=O)O)n2)cc1 | 91.5% (inactive)
Cc1nc(SCC(=O)N2CCC(C(N)=O)CC2)n[nH]1 | 108% (inactive)
COC(=O)c1ccc(NC(=O)Cn2nnc3ccccc32)cc1 | 82.5% (inactive)
O=C(CCC(=O)N1CCc2ccccc2C1)N1CCN(S(=O)(=O)c2ccccc2)CC1 | 116% (inactive)
O=C(CN1C(=O)CCSc2ccccc21)Nc1ccc(F)cc1 | 112% (inactive)
CCC(=O)/C=C1\Sc2ccc(OC)cc2N1CCO | 98% (inactive)
